An excerpt weighted towards active compounds, which were near 32% of everything screened.
PostGolgi yeast: phenotypic screen on post-Golgi transport, primary screen; post-Golgi transport phenotypic cell assay; inhibition, % at 10 µM; hit rate 0.9% among 98,000; AID 739, 2007;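 also: yeast cells grown in 1536-well plates; yeast grown about 18 h at 30C before absorbance read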
PostGolgi ctrl: growth inhibition of yeast control strain, primary screen, counter-screen for post-Golgi transport modulator project | efflux-deficient yeast background strain, growth absorbance A615, 16 h | hit rate 5% among 98,000 | AID 738, 2007 | inhibition, % at 10 µM
CYP2C19 activ: human CYP2C19 activators, primary screen, biochemical, luminescence; Cytochrome P450 2C19 (Homo sapiens), P33261; recombinant CYP2C19, luciferin-H EGE luminescence; hits give high values; 0 = fully inhibited enzyme, 1 = untreated enzyme; activation factor at 5 µM; 96,000 tested, under 10 active;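 active = activation factor of at least 2 at 5 µM in the primary screen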
Target sequence (P33261 whole entry, looked up): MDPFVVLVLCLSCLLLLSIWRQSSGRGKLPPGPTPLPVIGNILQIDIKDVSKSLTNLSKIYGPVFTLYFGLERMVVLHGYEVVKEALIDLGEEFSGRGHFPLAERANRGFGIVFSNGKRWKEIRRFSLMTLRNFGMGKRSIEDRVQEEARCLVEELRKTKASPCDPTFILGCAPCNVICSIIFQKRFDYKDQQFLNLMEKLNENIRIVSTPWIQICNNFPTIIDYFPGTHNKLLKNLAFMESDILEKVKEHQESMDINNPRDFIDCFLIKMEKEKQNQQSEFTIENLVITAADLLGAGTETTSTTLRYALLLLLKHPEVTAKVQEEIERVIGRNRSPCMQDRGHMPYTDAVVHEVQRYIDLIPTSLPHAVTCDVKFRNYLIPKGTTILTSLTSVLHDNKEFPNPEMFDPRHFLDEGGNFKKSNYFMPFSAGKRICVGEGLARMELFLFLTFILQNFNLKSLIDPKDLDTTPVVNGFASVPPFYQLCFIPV
CYP2C19 inhib: blockers of cytochrome P450 2C19 activity – biochemical, luminescence, ADME assay, primary screen. hit rate 21% among 96,000. P33261. inhibition, % at 5 µM. CYP2C19 Supersomes, luciferin-H EGE luminescence, 30 min;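 active = CYP2C19 inhibition above a set limit at 5 µM in the primary screen, cut at about 50% in these data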
CYP2C9 activ: human CYP2C9 activators, primary screen, biochemical, luminescence; activation factor at 5 µM; hit rate 1.4% among 96,000; AID 1024, 2008; recombinant CYP2C9, luciferin-H conversion; hits give high values; factor 1 = untreated enzyme, 0 = blocked; Cytochrome P450 2C9 (Homo sapiens), P11712;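 active = activation factor of 2 or more for CYP2C9 at a 5 µM dose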
CYP2C9 inh: blockers of cytochrome P450 2C9 activity – biochemical, luminescence, ADME assay, primary screen; P11712; CYP2C9 Supersomes, luciferin-H conversion; inhibition, % at 5 µM; hit rate 20% among 96,000;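 active = blocking of liver enzyme CYP2C9 beyond about 50% at 5 µM, limit read from the data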
Hits are given with their value; – = inactive; · = no result shown. Rule as the data show it, unless noted: active = inhibition above about 30%; inactive = the rest.

SMILES	PostGolgi yeast	PostGolgi ctrl	CYP2C19 activ	CYP2C19 inhib	CYP2C9 activ	CYP2C9 inh
COc1ccc(S(=O)(=O)N2CCN(C)CC2)cc1C	–	–	–	–	–	–
CCCCn1c(-c2ccco2)nc2ccccc2c1=O	–	–	–	–	–	–
CCCn1c(-c2ccc(OC)cc2)nc2nc3ccccc3nc21	–	–	–	–	–	–
C/C(=N\NC(=O)C(C)Oc1ccc([N+](=O)[O-])cc1)c1ccccn1 (stereo not given)	–	–	–	68.4	–	–
Cn1c(NCc2ccco2)nc2c1c(=O)n(Cc1ccc(Cl)c(Cl)c1)c(=O)n2C	–	49	–	60	–	69
CCCCCCCC(=O)NC(Nc1ccc(S(N)(=O)=O)cc1)C(Cl)(Cl)Cl (stereo not given)	–	–	–	–	–	77
O=C(CSc1nc2ccccc2o1)NCCOc1ccccc1	–	–	–	89.2	–	68.0
CCN(CC)c1ccc(NC(=O)c2cncc(Br)c2)cc1	–	–	–	–	–	–
O=C(c1cc(-c2ccncc2)nc2ccc(Br)cc12)N1CCN(c2ccccn2)CC1	–	–	–	79	–	98
FC(F)(F)c1cccc(N2CCN(C(=S)NC3CCCC3)CC2)c1	–	–	–	–	–	–
CC(=O)c1cc(CC=C(C)C)c(O)c(CC=C(C)C)c1O	–	–	–	84	–	71
CCOC(=O)c1sc(NC(=O)CSc2nccc(C)n2)c(C#N)c1C	–	–	–	–	–	–
Cc1cccnc1NC(=O)C1CCN(S(=O)(=O)c2cccs2)CC1	–	–	–	–	–	–
Cc1ccc(CSCCNC(=O)/C=C/c2ccc(Cl)cc2)cc1	–	–	–	–	–	–
CCCS(=O)(=O)N1CCC(C(=O)N2CCOCC2)CC1	–	–	–	–	–	–
O=C(CCc1ccc(S(=O)(=O)N2CCOCC2)cc1)NCCc1ccccn1	–	–	–	–	–	–
O=c1ccnc(SCc2ccccc2Cl)[nH]1	–	–	–	–	–	60
CCCN=C(Nc1ccc(Cl)cc1)c1cccnc1	–	–	–	53.5	–	–
O=C1C(NS(=O)(=O)c2cccs2)=C(N2CCN(c3cccc(C(F)(F)F)c3)CC2)C(=O)c2ccccc21	–	–	–	–	–	52
CCOC(=O)C1=C(N)OC2=C(C(=O)CCC2)C1c1ccco1 (stereo not given)	–	–	–	–	–	–
CC(=O)Nc1ccc(S(=O)(=O)NCCSCc2ccco2)cc1	–	–	–	60.0	–	65.5
O=C1N/C(=N/N=C/c2ccccc2)SC1(c1ccccc1)c1ccccc1	–	–	–	–	–	93.9
CCOC(=O)c1cc(C)n(S(=O)(=O)c2ccc(C)cc2)c1C	–	–	–	–	–	–
Cc1cc(C)c2cc(C(c3nnnn3CC3CCCO3)N3CCN4CCCC4C3)c(=O)[nH]c2c1 (stereo not given)	–	–	–	–	–	–
CCc1cccc(C)c1NC(=O)CSc1nc2ccccc2n1CC(=O)N(C)C	–	–	–	54	–	–
SMILES	PostGolgi yeast	PostGolgi ctrl	CYP2C19 activ	CYP2C19 inhib	CYP2C9 activ	CYP2C9 inh
Cc1nn(Cc2ccc(Cl)cc2)c(C)c1NC(=O)c1noc2c1CCc1ccccc1-2	–	41.8	–	–	–	–
COCCn1c(SCC(=O)Nc2nc(C)c(Cl)cc2Cl)nc2ccccc21	–	–	–	96	–	–
CCOc1ccc(NC(=O)CS(=O)(=O)c2cn(CC)c3ccccc23)cc1	–	–	–	–	–	–
Cc1c(O)ccc(/C(Cc2ccc3ccccc3n2)=N\O)c1O	–	–	–	66.5	–	88.5
CCC1SC(=NC(=O)c2ccc(Cl)c(Cl)c2)NC1=O (stereo not given)	–	35.3	–	–	–	57.5
ON1C(c2ccccc2)CC2(O)c3nonc3CCC12 (stereo not given)	–	–	–	–	–	–
CSc1ncccc1C(=O)OCC(=O)c1cc2ccccc2o1	–	–	–	–	–	–
Cc1ccc(OCC(=O)OCC(=O)c2c(N)n(C)c(=O)n(C)c2=O)cc1C	–	–	–	60	–	–
COc1ccc(C2(C(=O)NCCCN3CCOCC3)CCOCC2)cc1	–	–	–	–	–	–
COC(=O)Nc1ccc(S(=O)(=O)Nc2ccccc2F)cc1	–	–	–	50.0	–	–
CCOC(=O)C1CCCN(S(=O)(=O)c2ccc(C)cc2)C1 (stereo not given)	–	–	·	·	·	·
CCCCn1c(SCC(=O)NCc2ccco2)nc2ccccc2c1=O	–	–	–	65	–	52
CCCc1nnc(NC(=O)CCCN2C(=O)c3ccccc3C2=O)s1	–	–	–	–	–	–
Cc1nnc(SCC(=O)NCc2ccc3c(c2)OCO3)s1	–	–	–	–	–	–
Cc1ccc([N+](=O)[O-])cc1NC(=O)c1ccc(C(C)(C)C)cc1	–	–	–	–	–	–
O=C(COC(=O)CCC(=O)c1cccs1)Nc1ccc(S(=O)(=O)N2CCOCC2)cc1	–	41	–	–	–	89
C/C(=N\NC(=O)COc1ccc([N+](=O)[O-])cc1)C(C)(C)C	–	–	–	–	–	–
COc1ccc(C)cc1NC(=O)Nn1cnnc1	–	–	–	–	–	–
O=C(c1ccc(N2CCCCS2(=O)=O)cc1)N1CCN(c2ccc(N3CCOCC3)nn2)CC1	–	–	–	–	–	–
Cc1ccc2nc(N3C(=O)C(O)=C(C(=O)c4cc5ccccc5o4)C3c3cccs3)sc2c1 (stereo not given)	–	–	–	–	–	–
CCc1nc2c(C#N)c(-c3ccc(Cl)cc3)ccn2n1	–	–	–	–	–	–
CCCNS(=O)(=O)c1ccc(OCC(=O)NCc2ccc3c(c2)OCO3)cc1	–	–	–	54	–	62
Cc1ccc(C(=O)Nc2ccc3c(c2)OCO3)cc1S(=O)(=O)N1CCCC1	–	–	–	–	–	58
COc1ccc(S(=O)(=O)N2CCc3ccccc32)cc1C(=O)OCc1nnc(-c2ccccc2)o1	–	–	–	88	–	99
CC(=O)N(C)c1ccc(NC(=O)c2cnn(C)c2)cc1	–	–	–	–	–	–
COc1ccccc1Cn1c(=O)c2ccccc2n2c(SCc3csc(C)n3)nnc12	–	–	–	57.0	–	–
Cc1ccc(S(=O)(=O)n2ccc(-c3ccc(OCc4c(F)cccc4Cl)cc3)n2)cc1	–	–	·	·	·	·

Screening data as filed in PubChem.
